# Laboratory results reported in the supplement of paper PMC11624193, “Coupling cellular drug-target engagement to downstream pharmacology with CeTEAM” (Nature Communications, 2024).
# Counter-ions that a name gives are not always drawn. ± gives the standard deviation of the averaged measurements.
# Molecular target: PARP1 L713F-nLuc biosensor (HCT116) (UniProt P09874)
# Experiment: PARP1 L713F-nLuc/akaLuc ratio relative to DMSO control (biosensor stabilization) (fold change); higher = more PARP1 biosensor stabilization (target engagement / stabilizer), active = hit call of the paper
# Conditions: stock concentration (mM; final µM = stock mM x 1): 10; 24 h;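 active = log2 fold change beyond 2 SD from the library mean after excluding viability outliers; inactive = within 2 SD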
# Sequence of PARP1 L713F-nLuc biosensor (HCT116) (P09874 whole entry L713F, looked up): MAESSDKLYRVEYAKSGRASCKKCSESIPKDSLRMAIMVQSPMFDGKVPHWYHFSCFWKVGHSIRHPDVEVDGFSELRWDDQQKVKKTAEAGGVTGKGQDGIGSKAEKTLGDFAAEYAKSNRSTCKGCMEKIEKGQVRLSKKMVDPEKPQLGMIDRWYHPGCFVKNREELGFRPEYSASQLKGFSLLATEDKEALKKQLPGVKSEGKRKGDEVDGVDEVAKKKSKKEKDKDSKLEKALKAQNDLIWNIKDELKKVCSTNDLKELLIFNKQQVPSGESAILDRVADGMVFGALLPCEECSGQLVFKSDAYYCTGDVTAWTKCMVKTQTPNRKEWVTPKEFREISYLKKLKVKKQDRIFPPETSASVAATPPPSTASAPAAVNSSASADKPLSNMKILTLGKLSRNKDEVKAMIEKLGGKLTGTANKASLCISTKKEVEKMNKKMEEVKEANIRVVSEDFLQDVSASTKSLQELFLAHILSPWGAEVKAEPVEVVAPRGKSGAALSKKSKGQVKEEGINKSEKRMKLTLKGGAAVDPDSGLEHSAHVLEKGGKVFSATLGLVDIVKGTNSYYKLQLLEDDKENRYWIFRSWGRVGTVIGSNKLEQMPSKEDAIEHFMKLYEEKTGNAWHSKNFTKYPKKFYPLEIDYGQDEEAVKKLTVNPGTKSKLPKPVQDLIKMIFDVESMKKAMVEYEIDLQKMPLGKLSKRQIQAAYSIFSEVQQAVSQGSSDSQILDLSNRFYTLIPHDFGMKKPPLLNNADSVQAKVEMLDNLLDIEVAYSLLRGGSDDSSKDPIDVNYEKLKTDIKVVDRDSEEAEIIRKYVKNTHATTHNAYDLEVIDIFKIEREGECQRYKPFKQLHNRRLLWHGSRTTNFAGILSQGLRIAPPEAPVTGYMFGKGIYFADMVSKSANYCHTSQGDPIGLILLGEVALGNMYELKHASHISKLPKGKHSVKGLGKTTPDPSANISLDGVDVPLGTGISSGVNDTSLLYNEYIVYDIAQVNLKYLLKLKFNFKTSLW
row,Compound,PARP1 L713F-nLuc/akaLuc ratio
1,CCOC(=O)CCNc1cc(N2CCc3ccccc3CC2)nc(-c2ccccn2)n1,0.586 (inactive)
2,CC(C(=O)Nc1cccc(/N=C/c2c(O)ccc3ccccc23)c1)c1ccccc1 (stereo not drawn) [Salermide],0.605 (inactive)
3,NC(=O)c1cccc2cn(-c3ccc([C@@H]4CCCNC4)cc3)nc12 [Niraparib (tosylate)],7.76 (active)
4,N[C@H]1C(O)O[C@H](CO)[C@@H](O)[C@@H]1O (stereo partly drawn) [Glucosamine],1.02 (inactive)
5,NC(=O)c1cccc2cn(-c3ccc([C@@H]4CCCNC4)cc3)nc12 [Niraparib (hydrochloride)],4.39 (active)
6,Cc1cc(N2C[C@@H](C)N[C@@H](C)C2)ncc1-c1ccc(-c2nc3c(ccn3C)c(=O)[nH]2)cc1,1.15 (inactive)
7,CC(C)(C)c1cc(NC(=O)Nc2ccc(-c3cn4c(n3)sc3cc(OCCN5CCOCC5)ccc34)cc2)no1 [Quizartinib (AC220)],0.802 (inactive)
8,CCCC(=O)c1c(O)c(Cc2c(O)c(Cc3c(O)c(C)c(OC)c(C(=O)CCC)c3O)c(O)c(C(=O)[C@@H](C)CC)c2O)c(O)c(C)c1OC [Agrimol B],1.14 (inactive)
9,C=CC[C@@H]1/C=C(\C)C[C@H](C)C[C@H](OC)[C@H]2O[C@@](O)(C(=O)C(=O)N3CCCC[C@H]3C(=O)O[C@H](/C(C)=C/[C@@H]3CC[C@@H](O)[C@H](OC)C3)[C@H](C)[C@@H](O)CC1=O)[C@H](C)C[C@@H]2OC [Tacrolimus (FK506)],0.7 (inactive)
10,O=c1[nH]c(N2CCC3(CC2)CN(CCO)c2cc(F)cc(F)c23)nc2c1CCCC2,0.755 (inactive)
11,C[C@]12CC[C@@H]3c4ccc(O)cc4C[C@@H](CCCCCCCCC[S+]([O-])CCCC(F)(F)C(F)(F)F)[C@H]3[C@@H]1CC[C@@H]2O (stereo partly drawn) [Fulvestrant],0.949 (inactive)
12,CC(C)(C)c1nc(-c2cccc(NS(=O)(=O)c3c(F)cccc3F)c2F)c(-c2ccnc(N)n2)s1,0.885 (inactive)
13,N[C@H]1C(O)O[C@H](CO)[C@@H](O)[C@@H]1O (stereo partly drawn) [Glucosamine (hydrochloride)],1.15 (inactive)
14,COc1cc2c(NC3CCN(C)CC3)nc(N3CCCN(C)CC3)nc2cc1OCCCN(C)C,0.782 (inactive)
15,CO[C@@]12[C@H](COC(N)=O)C3=C(C(=O)C(C)=C(N)C3=O)N1C[C@@H]1N[C@@H]12 [Mitomycin C],1.07 (inactive)
16,COc1cc(C(=O)N2C[C@H](N)CC[C@@H]2C)cc2nc(-c3cc4cccnc4n3CC3CC3)n(C)c12 [BMS-P5 (free base)],0.878 (inactive)
17,Cn1cc(C2=C(c3cn(CCCSC(=N)N)c4ccccc34)C(=O)NC2=O)c2ccccc21 [Ro 31-8220 (mesylate)],1.62 (inactive)
18,Cn1cccc1/C=C1\C(=O)NC(=O)c2ccccc21,3.34 (active)
19,CC1=C(CC[C@@H](C)CO[C@@H]2O[C@H](CO)[C@@H](O)[C@H](O)[C@H]2O)O[C@H]2C[C@H]3[C@@H]4CC=C5C[C@@H](O[C@@H]6O[C@H](CO)[C@@H](O[C@@H]7O[C@@H](C)[C@H](O)[C@@H](O)[C@H]7O)[C@H](O)[C@H]6O[C@@H]6O[C@@H](C)[C@H](O)[C@@H](O)[C@H]6O)CC[C@]5(C)[C@H]4CC[C@]3(C)[C@@H]12 [Pseudoprotodioscin],0.989 (inactive)

row,Compound,PARP1 L713F-nLuc/akaLuc ratio
1,CNc1nc(-c2ccc3c(N)n[nH]c3c2)cc(N2C[C@@H](C(=O)NC3CCCCC3)CC[C@H]2C)n1,0.434 (inactive)
2,C[C@@H]1CCN(C(=O)CC#N)C[C@@H]1N(C)c1ncnc2[nH]ccc12,0.783 (inactive)
3,CN(C)CCCCCCNC(=O)c1cccc(-c2cc(O)c3ncccc3c2)c1,0.363 (inactive)
4,COc1ccccc1C(=O)Nc1cc2c(cc1N1CCCCC1)n(C)c(=O)n2C,1.25 (inactive)
5,O=C(Nc1ccc2c(O)cc(S(=O)(=O)O)cc2c1)Nc1ccc2c(O)cc(S(=O)(=O)O)cc2c1 [AMI-1 (free acid)],1.04 (inactive)
6,C/C=C(\CC[C@@H](C)[C@H]1CC[C@H]2[C@@H]3CC=C4C[C@@H](O)CC[C@]4(C)[C@H]3CC[C@]12C)C(C)C [Fucosterol],1.04 (inactive)
7,Cc1ccc(C(=O)Nc2ccc(S(=O)(=O)O)c3cc(S(=O)(=O)O)cc(S(=O)(=O)O)c23)cc1NC(=O)c1cccc(NC(=O)Nc2cccc(C(=O)Nc3cc(C(=O)Nc4ccc(S(=O)(=O)O)c5cc(S(=O)(=O)O)cc(S(=O)(=O)O)c45)ccc3C)c2)c1 [Suramin (sodium salt)],0.738 (inactive)
8,O=C(Nc1c[nH]nc1-c1nc2ccc(CN3CCOCC3)cc2[nH]1)NC1CC1,2.07 ± 0.91
9,Cc1cccc(-c2nn3c(c2-c2ccnc4ccc(C(N)=O)cc24)CCC3)n1,0.664 (inactive)
10,CCNC(=O)C#Cc1ccc2c(C(=Nc3ccc(CN(C)C)cc3)c3ccccc3)c(O)[nH]c2c1,0.604 (inactive)
11,COc1cccc(OC)c1C(=O)OCc1cc(O)ccc1O[C@@H]1O[C@H](CO)[C@@H](O)[C@H](O)[C@H]1O [Curculigoside],0.993 (inactive)
12,Nc1ncc(-c2cnn(CCO)c2)c2scc(-c3ccc(NC(=O)Nc4cccc(F)c4)cc3)c12 [Ilorasertib (hydrochloride)],0.906 (inactive)
13,CN1CCc2c(c3ccccc3n2Cc2ccc(C(=O)NO)cc2)C1 [Tubastatin A (Hydrochloride)],2.07 (inactive)
14,CNCCN1CCC(OCc2ccccc2)CC1,0.908 (inactive)
15,N#Cc1cc2cc(CN3CCC(Nc4ncnc5sc(CC(F)(F)F)cc45)CC3)c(O)cc2n1Cc1cn[nH]c1,0.315 (active)
16,O=C(Nc1ccc(O)c(C(=O)O)c1)c1cccc(NC(=O)c2ccco2)c1,1.19 (inactive)
17,"C=CC(=O)N1C[C@@H](Nc2ncnc3[nH]ccc23)CC[C@H]1C [(2R,5S)-Ritlecitinib]",1.05 (inactive)
18,O=c1ccc2ccc(O)c(O)c2o1 [Daphnetin],1.38 (inactive)
19,CC1(C)NC(=O)N(c2ccc([N+](=O)[O-])c(C(F)(F)F)c2)C1=O [Nilutamide],0.772 (inactive)
